In PubChem BioAssay (NCI) one finds growth data, which are given here for five molecules.

What all share (assay): NCI-60 one-dose screen, 48 h (100 = growth as untreated, 0 = no growth, -100 = all killed)
Test [1] concerns NCI-H23 lung. The settings on record: 10 µM.
Test [2] relates to K-562 leukemia. As to conditions: 10 µM.
Test [3] concerns MDA-MB-231 breast. The settings on record: 10 µM.
Test [4] has as its system PC-3 prostate. The settings on record: 10 µM.
Test [5] deals with LOX IMVI melanoma. The settings on record: 10 µM.
In test [6] the test system is SK-MEL-28 melanoma. The settings on record: 10 µM.
Test [7] concerns ACHN renal. The settings on record: 10 µM.
Test [8] relates to CAKI-1 renal. As to conditions: 10 µM.
The test system of test [9] is MOLT-4 leukemia. As to conditions: 10 µM.
Test [10] concerns SR leukemia. As to conditions: 10 µM.
In test [11] the test system is OVCAR-3 ovarian. The settings on record: 10 µM.
The subject of test [12] is HS 578T breast. As to conditions: 10 µM.
Test [13] deals with SW-620 colon. The settings on record: 10 µM.
Test [14] deals with HCC-2998 colon. As to conditions: 10 µM.
The subject of test [15] is KM12 colon. As to conditions: 10 µM.
The subject of test [16] is MDA-MB-468 breast. The settings on record: 10 µM unless noted.
For test [17], the system named is UO-31 renal. As to conditions: 10 µM.
Test [18] deals with BT-549 breast. The settings on record: 10 µM.
Test [19] deals with SNB-75 CNS. The settings on record: 10 µM.

Structures are written as SMILES. Compounds without any hit were thinned out: in the full panel of roughly 83,000, 20% have a hit.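 Method: cells in 96-well plates; compound added at one concentration; 48 h incubation; percent growth measured; values under 10 scored active.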 A number with no mark means an inactive call. Activity calls are given as the source filed them.

As for `COP(=O)(CC(F)(F)C(F)(F)F)OC`, the growth is 41.8% in test [1]; 10.9% in [2]; 65.1% in test [3]; 69.5% in test [4]; -63.5% (active) in test [5]; -58.1% (active) in [6]. The growth in test [7] was -97.6% (active); in test [8], 10.3%; in [9], 5.72% (active); in test [10] it was 5.42% (active); in [11] it was -3.42% (active); in test [12], 75.3%. The growth in test [13] is -15.9% (active); in [14], 91%; in test [15], 94.6%; in [16] it was -53.6% (active).

`CCOP(=O)(CC(F)(F)C(F)(F)F)OCC`: the growth was 50.4% in [1]; 5.12% (active) in test [2]; 51.1% in test [3]; -47.1% (active) in [6]; 25.1% in [17]; -23.1% (active) in test [7]. The growth in test [9] was 4% (active); in [10] it was 4.39% (active); in [11], -61.5% (active); in test [12], 82.2%; in [13] it was -8.33% (active); in test [16] it was -59.3% (active).

For the molecule `CC(=O)Oc1ccccc1C(=O)NC([Se])=NC1CCCCC1`, the growth is -0.217% (active) in test [1]; 61.8% in test [2]; -14.7% (active) in test [6]; -87.7% (active) in [17]; 29.4% in [9]; 41.4% in test [10]. For the same molecule, the growth in [18] was 33.8%; in test [15], 5.47% (active); in [16] it was -4.29% (active).

Take `O=C(/C=C/c1ccc(Cl)cc1Cl)c1nc2ccccc2n1Cc1ccc(F)cc1`: the growth in test [1] was 47.8%; in test [2] it was 14.5%; in [17], 36.5%; in test [7], 48.7%; in [8] it was 53.3%; in test [9], 4.16% (active). The growth was -1.72% (active) in [10], 31.7% in test [11] and 12.3% in test [16].

Take `C=CC[Se]C(=O)c1cncc(C(=O)[Se]CC=C)c1`: the growth was -74.7% (active) in [1]; -15.7% (active) in [2]; -61.4% (active) in [19]; -98.4% (active) in test [17]; -12.9% (active) in test [7]; -22.9% (active) in [9]. For the same molecule, the growth in test [10] was -13.3% (active); in test [18], -94.9% (active); in [14], -92.6% (active); in test [15] it was -73.1% (active); in test [16] it was -85.2% (active).
